Test in all cases: cross-link between two proteins; cross-linking mass spectrometry
Experiment [1] addresses 26S proteasome regulatory subunit RPN7 (UniProt Q06103).
The target in experiment [2] is 26S proteasome regulatory subunit RPN8 (UniProt Q08723).
Experiment [3] concerns the target Ubiquitin C-terminal hydrolase RPN11 (UniProt P43588).
Experiment [4] addresses 26S proteasome regulatory subunit RPN6 (UniProt Q12377).
Experiment [5] concerns the target 26S proteasome regulatory subunit RPN5 (UniProt Q12250).
Experiment [6] addresses 26S proteasome regulatory subunit RPN3 (UniProt P40016).

Sequence of 26S proteasome regulatory subunit RPN6 (Q12377 whole entry): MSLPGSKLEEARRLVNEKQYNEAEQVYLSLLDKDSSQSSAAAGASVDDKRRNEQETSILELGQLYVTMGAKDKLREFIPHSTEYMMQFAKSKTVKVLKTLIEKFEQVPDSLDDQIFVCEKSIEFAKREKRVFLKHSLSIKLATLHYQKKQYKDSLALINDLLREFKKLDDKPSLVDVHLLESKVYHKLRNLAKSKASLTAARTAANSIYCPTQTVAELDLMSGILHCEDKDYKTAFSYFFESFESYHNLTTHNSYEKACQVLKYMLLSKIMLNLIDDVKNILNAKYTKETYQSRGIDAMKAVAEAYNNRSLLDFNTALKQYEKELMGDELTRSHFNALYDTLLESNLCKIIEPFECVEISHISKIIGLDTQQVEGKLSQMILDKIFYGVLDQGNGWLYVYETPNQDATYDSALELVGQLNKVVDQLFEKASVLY
Sequence of 26S proteasome regulatory subunit RPN8 (Q08723 whole entry): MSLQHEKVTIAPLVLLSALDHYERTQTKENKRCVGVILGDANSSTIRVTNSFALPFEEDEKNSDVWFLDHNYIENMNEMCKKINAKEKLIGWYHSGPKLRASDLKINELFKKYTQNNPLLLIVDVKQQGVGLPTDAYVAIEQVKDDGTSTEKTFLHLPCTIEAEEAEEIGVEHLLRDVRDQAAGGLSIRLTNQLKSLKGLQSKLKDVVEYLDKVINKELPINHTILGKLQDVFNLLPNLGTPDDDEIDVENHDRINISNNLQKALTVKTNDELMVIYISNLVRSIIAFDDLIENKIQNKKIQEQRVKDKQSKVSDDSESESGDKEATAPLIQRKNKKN
Sequence of 26S proteasome regulatory subunit RPN5 (Q12250 whole entry): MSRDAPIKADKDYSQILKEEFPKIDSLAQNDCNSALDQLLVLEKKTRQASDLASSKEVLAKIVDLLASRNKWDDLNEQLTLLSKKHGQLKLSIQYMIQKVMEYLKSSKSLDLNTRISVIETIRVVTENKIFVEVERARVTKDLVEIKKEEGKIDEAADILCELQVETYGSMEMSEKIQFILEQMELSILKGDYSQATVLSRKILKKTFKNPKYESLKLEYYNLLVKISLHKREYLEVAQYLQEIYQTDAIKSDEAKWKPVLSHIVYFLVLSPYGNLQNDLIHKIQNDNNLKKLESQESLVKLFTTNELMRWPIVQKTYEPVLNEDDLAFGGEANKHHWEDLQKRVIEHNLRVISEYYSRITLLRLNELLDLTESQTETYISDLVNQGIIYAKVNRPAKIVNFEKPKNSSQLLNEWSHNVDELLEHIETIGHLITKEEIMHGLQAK
Sequence of Ubiquitin C-terminal hydrolase RPN11 (P43588 whole entry): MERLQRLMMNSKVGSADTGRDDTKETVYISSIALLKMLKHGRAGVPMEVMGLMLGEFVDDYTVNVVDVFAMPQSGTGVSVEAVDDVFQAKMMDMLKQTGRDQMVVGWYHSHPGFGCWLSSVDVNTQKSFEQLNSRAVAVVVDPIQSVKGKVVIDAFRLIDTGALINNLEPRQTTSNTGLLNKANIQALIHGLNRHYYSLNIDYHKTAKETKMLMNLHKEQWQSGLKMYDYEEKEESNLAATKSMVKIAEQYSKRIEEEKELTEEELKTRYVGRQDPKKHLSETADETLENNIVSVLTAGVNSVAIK
Sequence of 26S proteasome regulatory subunit RPN7 (Q06103 whole entry): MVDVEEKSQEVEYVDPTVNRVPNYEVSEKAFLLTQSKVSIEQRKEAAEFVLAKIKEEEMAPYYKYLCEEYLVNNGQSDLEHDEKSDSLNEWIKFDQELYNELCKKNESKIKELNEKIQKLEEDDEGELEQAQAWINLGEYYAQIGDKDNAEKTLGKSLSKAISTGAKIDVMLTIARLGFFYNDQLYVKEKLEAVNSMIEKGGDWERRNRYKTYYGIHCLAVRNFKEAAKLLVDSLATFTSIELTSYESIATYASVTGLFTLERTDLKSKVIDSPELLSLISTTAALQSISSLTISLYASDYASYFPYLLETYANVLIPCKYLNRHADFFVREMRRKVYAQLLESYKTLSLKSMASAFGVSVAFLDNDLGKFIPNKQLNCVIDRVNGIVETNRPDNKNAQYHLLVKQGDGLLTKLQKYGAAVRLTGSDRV
Sequence of 26S proteasome regulatory subunit RPN3 (P40016 whole entry): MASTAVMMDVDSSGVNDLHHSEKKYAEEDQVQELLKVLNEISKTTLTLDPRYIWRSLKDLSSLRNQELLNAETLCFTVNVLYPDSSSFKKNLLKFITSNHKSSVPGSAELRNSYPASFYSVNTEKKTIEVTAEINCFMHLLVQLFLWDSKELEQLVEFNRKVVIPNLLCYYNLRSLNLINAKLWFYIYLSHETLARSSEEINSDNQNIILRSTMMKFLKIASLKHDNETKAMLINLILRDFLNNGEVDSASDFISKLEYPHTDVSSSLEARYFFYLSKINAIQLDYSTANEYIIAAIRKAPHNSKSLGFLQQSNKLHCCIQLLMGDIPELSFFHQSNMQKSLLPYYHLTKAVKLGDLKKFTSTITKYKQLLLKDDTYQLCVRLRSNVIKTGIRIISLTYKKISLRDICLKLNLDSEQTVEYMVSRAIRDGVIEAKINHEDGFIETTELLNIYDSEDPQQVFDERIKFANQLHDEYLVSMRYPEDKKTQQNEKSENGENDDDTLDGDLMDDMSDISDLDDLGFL

For the substance “26S proteasome regulatory subunit RPN3, P40016”, the “listed as a hit” value in experiment [1], in experiment [2] and in experiment [3] was “yes” each time.
Consider “26S proteasome regulatory subunit RPN5, Q12250”, for which the “listed as a hit” value in experiment [4] is given as “yes”.
Take “Ubiquitin C-terminal hydrolase RPN11, P43588”: the “listed as a hit” value in experiment [5], in experiment [4] and in experiment [1] was “yes” throughout.
Consider “26S proteasome regulatory subunit RPN9, Q04062”, for which the “listed as a hit” value in experiment [5] and in experiment [2] was “yes” each time.
For “26S proteasome regulatory subunit RPN7, Q06103”, the “listed as a hit” value in experiment [5], in experiment [4] and in experiment [2] was “yes” throughout.
As to “26S proteasome complex subunit SEM1, O94742”, the “listed as a hit” value in experiment [6], in experiment [2] and in experiment [3] was “yes” in each case.
As to “26S proteasome regulatory subunit RPN8, Q08723”, the “listed as a hit” value in experiment [5] and in experiment [4] was “yes” each time.
